Some test systems named below: HCT-15 colon; SNB-75 CNS; SNB-19 CNS; U251 CNS; PC-3 prostate; SK-MEL-5 melanoma; UACC-62 melanoma; LOX IMVI melanoma; SK-MEL-28 melanoma; SK-MEL-2 melanoma; EKVX NSCLC; SN12C renal; UO-31 renal; TK-10 renal; ACHN renal; CAKI-1 renal; A498 renal; CCRF-CEM leukemia; MOLT-4 leukemia.
Holding throughout (assay): NCI-60 one-dose screen, 48 h (100 = growth as untreated, 0 = no growth, -100 = all killed)
Holding throughout (conditions): 10 µM unless noted

The panel holds about 83,000 compounds, 20% with a hit somewhere; the sample as a whole holds those more often.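 Cell lines were cultured in 96-well plates, exposed to a single compound concentration, and assessed for percent growth 48 hours later.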 Values without a mark were called inactive. Active and inactive are the calls of the source. The calls were made as follows: active = growth percent below 10; inactive = the rest.

For `COc1ccc([C@H]2C(=O)N(c3cc(OC)c(OC)c(OC)c3)[C@@H]2c2ccc(OC)c(O)c2)cc1`, the growth was 9.51% (active) in the assay on HCT-15 colon; 40.2% in the assay with SNB-75 CNS; 28.3% in the assay with SNB-19 CNS; 15.7% with U251 CNS; 20.9% with PC-3 prostate; -23% (active) with SK-MEL-5 melanoma. The growth is 33.1% in the assay with UACC-62 melanoma; 13.1% with LOX IMVI melanoma; 63.7% in the assay on SK-MEL-28 melanoma; 9.11% (active) in the assay on SK-MEL-2 melanoma; 46.1% with EKVX NSCLC; 30.4% with SN12C renal. Besides, the growth with UO-31 renal was 26.9%; in the assay on TK-10 renal, 110%; with ACHN renal, 28.4%; in the assay on CAKI-1 renal it was 24.5%; in the assay on A498 renal it was -29.9% (active); in the assay on CCRF-CEM leukemia, 18.9%. The growth in the assay on MOLT-4 leukemia was 13.4%.

With `Clc1ccc(CSc2nnc(-c3ccc(Cl)cc3)n2-c2ccccc2)cc1`, the growth is 93.3% in the assay on HCT-15 colon; -0.642% (active) with SNB-75 CNS; 62% with SNB-19 CNS; 81.2% in the assay with U251 CNS; 71% with PC-3 prostate; 94.3% in the assay with SK-MEL-5 melanoma. Besides, the growth in the assay with UACC-62 melanoma is 85.8%; in the assay on LOX IMVI melanoma, 88.6%; with SK-MEL-28 melanoma it was 98.8%; in the assay with SK-MEL-2 melanoma, 85.9%; in the assay with EKVX NSCLC it was 86.6%; in the assay on SN12C renal, 82.9%. Also, the growth was 68.2% in the assay with UO-31 renal; 93.3% in the assay on TK-10 renal; 55.5% in the assay on ACHN renal; 62.9% with CAKI-1 renal; 68% with A498 renal; 97.4% with CCRF-CEM leukemia. The growth in the assay on MOLT-4 leukemia is 92%.

Regarding `NS(=O)(=O)c1ccc(CCn2c(-c3ccc(C(=O)O)cc3)nc(-c3ccccc3)c2-c2ccccc2)cc1`, the growth in the assay on HCT-15 colon was 94.5%; in the assay on SNB-75 CNS it was 86.1%; in the assay on SNB-19 CNS, 102%; in the assay on U251 CNS, 110%; in the assay with PC-3 prostate, 93.5%; with SK-MEL-5 melanoma, 99.1%. Further, the growth is 94.2% with UACC-62 melanoma; 102% in the assay on LOX IMVI melanoma; 102% in the assay with SK-MEL-28 melanoma; 104% in the assay on SK-MEL-2 melanoma; 100% with EKVX NSCLC; 101% in the assay on SN12C renal. Also, the growth was 90.8% in the assay with UO-31 renal; 102% in the assay on TK-10 renal; 103% in the assay with ACHN renal; 88.7% with CAKI-1 renal; 102% in the assay on A498 renal; 104% with CCRF-CEM leukemia. Besides, the growth in the assay on MOLT-4 leukemia was 108%.

`Cc1ccc(S(=O)(=O)NCCCNc2nc(Nc3ccc(N4CCN(C)CC4)cc3)nc3ccsc23)cc1`: the growth in the assay on HCT-15 colon was 3% (active); in the assay with SNB-75 CNS, 88.5%; with SNB-19 CNS, 58.7%; in the assay on U251 CNS, 6.58% (active); in the assay with PC-3 prostate it was 63.5%; with SK-MEL-5 melanoma, -84.1% (active). Besides, the growth was -48.3% (active) in the assay with UACC-62 melanoma; -77.6% (active) with LOX IMVI melanoma; -84.5% (active) in the assay on SK-MEL-28 melanoma; 92.9% with SK-MEL-2 melanoma; 78.8% in the assay with EKVX NSCLC; 58.3% in the assay on SN12C renal. Further, the growth in the assay with UO-31 renal is 50.7%; in the assay on TK-10 renal it was 124%; with ACHN renal, 11.7%; with CAKI-1 renal, 14.5%; with A498 renal it was 56.2%; in the assay with CCRF-CEM leukemia, 18.1%. Further, the growth in the assay with MOLT-4 leukemia was 9.91% (active).

Take `CC(Nc1c(C#N)cnc2ccc(-c3cncc(O)c3)cc12)c1ccccc1` (stereo not drawn): the growth in the assay with HCT-15 colon was 4.88% (active); with SNB-75 CNS, 10.5%; in the assay on SNB-19 CNS it was -6.67% (active); in the assay on U251 CNS, 6.74% (active); in the assay with PC-3 prostate it was 9.41% (active); in the assay on SK-MEL-5 melanoma, -89.4% (active). For the same molecule, the growth with UACC-62 melanoma was -51.2% (active); in the assay with LOX IMVI melanoma it was 1.56% (active); with SK-MEL-28 melanoma, 3.08% (active); in the assay on SK-MEL-2 melanoma, -43.6% (active); with SN12C renal, -5.67% (active); with UO-31 renal, -9.46% (active). The growth with TK-10 renal was -13.2% (active); in the assay with ACHN renal, 3.13% (active); with CAKI-1 renal it was 7.08% (active); in the assay with A498 renal, 45%; in the assay on CCRF-CEM leukemia, 10.6%; in the assay on MOLT-4 leukemia, 2.65% (active).

Take `NC(=O)n1c(=O)n(-c2cccc(C(F)(F)F)c2)c(=O)c2cc(-c3ccc(F)cc3F)ccc21`: the growth in the assay on HCT-15 colon is 10.1%; in the assay with SNB-75 CNS it was -18.3% (active); in the assay on SNB-19 CNS, 11%; in the assay on U251 CNS, 6.64% (active); in the assay on PC-3 prostate, -11.8% (active); in the assay with SK-MEL-5 melanoma, -59.7% (active). The growth is -6.78% (active) in the assay on UACC-62 melanoma; -28.3% (active) in the assay with LOX IMVI melanoma; 26.1% in the assay with SK-MEL-28 melanoma; -20.1% (active) with SK-MEL-2 melanoma; -0.656% (active) in the assay on EKVX NSCLC; 4.54% (active) in the assay with UO-31 renal. Also, the growth with TK-10 renal is 8.59% (active); in the assay on ACHN renal it was -3.85% (active); with CAKI-1 renal, -21.6% (active); with A498 renal it was -26.4% (active); with CCRF-CEM leukemia, 9.98% (active); with MOLT-4 leukemia it was 0.274% (active).

With `N#Cc1c(-c2cccs2)cc(-c2cnccn2)nc1SCC(=O)N/N=C/c1ccccc1`, the growth with HCT-15 colon was 39.1%; in the assay with SNB-75 CNS it was 12.6%; in the assay on SNB-19 CNS it was 39.7%; with U251 CNS, 11.9%; with PC-3 prostate, 65.2%; in the assay on SK-MEL-5 melanoma it was 4.1% (active). Besides, the growth in the assay on UACC-62 melanoma is 55.3%; in the assay on LOX IMVI melanoma, -28.7% (active); with SK-MEL-28 melanoma, 43.9%; in the assay with SK-MEL-2 melanoma it was 103%; in the assay on EKVX NSCLC, 56.2%; in the assay with SN12C renal, 45.5%. Moreover, the growth in the assay with UO-31 renal is 75.8%; in the assay on TK-10 renal, -14.7% (active); in the assay on ACHN renal, 56.9%; in the assay with CAKI-1 renal it was 48.2%; with A498 renal, 87.8%; in the assay on CCRF-CEM leukemia, 62.6%. Moreover, the growth in the assay with MOLT-4 leukemia was 71.8%.

Consider `CCOC(=O)c1c(NC(=O)c2ccc(C(F)(F)F)cc2)sc2c(CN3CCN(C)CC3)c(O)ccc12`, for which the growth was -72.9% (active) in the assay with HCT-15 colon; 63.8% in the assay on SNB-75 CNS; -27.3% (active) in the assay with SNB-19 CNS; -88% (active) in the assay on U251 CNS; -79% (active) in the assay with PC-3 prostate; 64.4% in the assay with SK-MEL-5 melanoma. For the same molecule, the growth with UACC-62 melanoma was 28.8%; in the assay on LOX IMVI melanoma it was -93.1% (active); in the assay on SK-MEL-28 melanoma, -82.3% (active); in the assay on SK-MEL-2 melanoma it was 44.8%; in the assay with EKVX NSCLC it was 21.5%; in the assay on SN12C renal, -75.7% (active). Moreover, the growth in the assay on UO-31 renal is -93.6% (active); in the assay on TK-10 renal, -71.2% (active); in the assay on ACHN renal, -89.4% (active); in the assay with CAKI-1 renal, -66% (active); with A498 renal, -6.72% (active); with MOLT-4 leukemia, -36.5% (active).

As for `Cc1ccc(/C(N)=N/C(N)=N/c2nc3ccccc3s2)cc1`, the growth in the assay on HCT-15 colon is 52.2%; with SNB-75 CNS, 96.5%; with SNB-19 CNS it was 95.3%; in the assay on U251 CNS it was 82%; in the assay with PC-3 prostate it was 63.5%; in the assay on SK-MEL-5 melanoma, 91%. Further, the growth in the assay on UACC-62 melanoma is 91.9%; in the assay with LOX IMVI melanoma, -17% (active); with SK-MEL-28 melanoma, 116%; in the assay on SK-MEL-2 melanoma, 114%; with EKVX NSCLC it was 67.7%; in the assay with SN12C renal, 60.2%. For the same molecule, the growth in the assay on UO-31 renal is 87%; in the assay on TK-10 renal, 136%; in the assay with ACHN renal it was 66.8%; in the assay with CAKI-1 renal, 76.8%; in the assay with A498 renal, 121%; in the assay with CCRF-CEM leukemia it was 78.9%. Besides, the growth with MOLT-4 leukemia is 75.9%.

For `CCOC(=O)c1c(NC(=O)c2cccc(C(F)(F)F)c2)sc2c3c(ccc12)OCN(C)C3`, the growth with HCT-15 colon is -70.9% (active); in the assay on SNB-75 CNS it was 83.6%; with SNB-19 CNS, 49.6%; in the assay on U251 CNS, -79.4% (active); with PC-3 prostate, -42.5% (active); with SK-MEL-5 melanoma, 68.6%. For the same molecule, the growth in the assay on UACC-62 melanoma is 25.6%; with LOX IMVI melanoma it was -94.7% (active); with SK-MEL-28 melanoma it was 9.77% (active); in the assay on SK-MEL-2 melanoma, 98.8%; in the assay on EKVX NSCLC, 36.9%; in the assay on SN12C renal, -66.2% (active). Further, the growth in the assay on UO-31 renal was 31.8%; in the assay with TK-10 renal, 126%; in the assay on ACHN renal it was -91.9% (active); with CAKI-1 renal, 44.8%; with A498 renal, 84.3%; in the assay on CCRF-CEM leukemia it was -39.5% (active). Also, the growth in the assay with MOLT-4 leukemia is -48.5% (active).

Consider `Brc1cc(-c2cc(-c3ccc4c(c3)OCCO4)[nH]n2)cs1`, for which the growth is 24.4% with HCT-15 colon; 19.9% in the assay on SNB-75 CNS; 56.9% with SNB-19 CNS; 40% in the assay on U251 CNS; 61.8% in the assay with PC-3 prostate; 23.5% in the assay on SK-MEL-5 melanoma. The growth in the assay with UACC-62 melanoma is 54.7%; in the assay with LOX IMVI melanoma, 42.3%; in the assay with SK-MEL-28 melanoma it was 58.6%; in the assay with SK-MEL-2 melanoma, 62.7%; in the assay on EKVX NSCLC, 62.4%; in the assay on SN12C renal it was 65%. The growth in the assay on UO-31 renal is 54.6%; in the assay on TK-10 renal, 138%; in the assay on ACHN renal it was 56%; in the assay with CAKI-1 renal, 33.8%; in the assay with A498 renal, 48.6%; in the assay with CCRF-CEM leukemia it was 23.4%. Moreover, in the assay with MOLT-4 leukemia, the growth is 27.8%.

For `CCN(CC)CCOc1ccc(C(=C(C)c2ccc(OC)cc2)c2ccc(OCCN(CC)CC)cc2)cc1`, the growth in the assay with HCT-15 colon is -27.1% (active); in the assay on SNB-75 CNS it was 30.5%; in the assay with SNB-19 CNS it was 11.9%; in the assay on U251 CNS it was -44.5% (active); in the assay on PC-3 prostate, 17%; in the assay on SK-MEL-5 melanoma, -94.1% (active). The growth was -81.6% (active) in the assay with UACC-62 melanoma; -77.9% (active) in the assay on LOX IMVI melanoma; -83.7% (active) with SK-MEL-28 melanoma; -36.7% (active) in the assay with SK-MEL-2 melanoma; -75.1% (active) in the assay on UO-31 renal; 18.8% in the assay on TK-10 renal. The growth in the assay on ACHN renal was -34.1% (active); in the assay on CAKI-1 renal, -18.2% (active); in the assay on A498 renal, -29% (active); with CCRF-CEM leukemia, -10.8% (active); in the assay with MOLT-4 leukemia, 1.17% (active).

The values are drawn from PubChem BioAssay (NCI).
